Data from PubChem BioAssay AID504333 (National Center for Advancing Translational Sciences (NCATS), 2011).
In all, about 360,000 compounds went through this assay and about 16,000 (4.4%) were called active. About 9% were inconclusive and are not listed. This excerpt belongs to a sample that is enriched for actives. Unmarked numbers belong to inactive results. The call rests on the fitted dose curve; in most records, active means well fitted inhibition curve with a large enough effect; inconclusive means small, poorly fitted or top-dose-only effect; inactive means no such curve, though single readings can be large or run the other way.

The compounds below were run against Bromodomain adjacent to zinc finger domain protein 2B (Homo sapiens) (UniProt Q9UIF8) (assay: qHTS Assay for Inhibitors of BAZ2B). Conditions: AlphaScreen BAZ2B-H3K14Ac peptide displacement; series mostly up to 114 µM; activity change, negative = inhibition: at the top concentration.
Chain of Bromodomain adjacent to zinc finger domain protein 2B (Homo sapiens) (Q9UIF8 whole entry, looked up, the tested form may be a part): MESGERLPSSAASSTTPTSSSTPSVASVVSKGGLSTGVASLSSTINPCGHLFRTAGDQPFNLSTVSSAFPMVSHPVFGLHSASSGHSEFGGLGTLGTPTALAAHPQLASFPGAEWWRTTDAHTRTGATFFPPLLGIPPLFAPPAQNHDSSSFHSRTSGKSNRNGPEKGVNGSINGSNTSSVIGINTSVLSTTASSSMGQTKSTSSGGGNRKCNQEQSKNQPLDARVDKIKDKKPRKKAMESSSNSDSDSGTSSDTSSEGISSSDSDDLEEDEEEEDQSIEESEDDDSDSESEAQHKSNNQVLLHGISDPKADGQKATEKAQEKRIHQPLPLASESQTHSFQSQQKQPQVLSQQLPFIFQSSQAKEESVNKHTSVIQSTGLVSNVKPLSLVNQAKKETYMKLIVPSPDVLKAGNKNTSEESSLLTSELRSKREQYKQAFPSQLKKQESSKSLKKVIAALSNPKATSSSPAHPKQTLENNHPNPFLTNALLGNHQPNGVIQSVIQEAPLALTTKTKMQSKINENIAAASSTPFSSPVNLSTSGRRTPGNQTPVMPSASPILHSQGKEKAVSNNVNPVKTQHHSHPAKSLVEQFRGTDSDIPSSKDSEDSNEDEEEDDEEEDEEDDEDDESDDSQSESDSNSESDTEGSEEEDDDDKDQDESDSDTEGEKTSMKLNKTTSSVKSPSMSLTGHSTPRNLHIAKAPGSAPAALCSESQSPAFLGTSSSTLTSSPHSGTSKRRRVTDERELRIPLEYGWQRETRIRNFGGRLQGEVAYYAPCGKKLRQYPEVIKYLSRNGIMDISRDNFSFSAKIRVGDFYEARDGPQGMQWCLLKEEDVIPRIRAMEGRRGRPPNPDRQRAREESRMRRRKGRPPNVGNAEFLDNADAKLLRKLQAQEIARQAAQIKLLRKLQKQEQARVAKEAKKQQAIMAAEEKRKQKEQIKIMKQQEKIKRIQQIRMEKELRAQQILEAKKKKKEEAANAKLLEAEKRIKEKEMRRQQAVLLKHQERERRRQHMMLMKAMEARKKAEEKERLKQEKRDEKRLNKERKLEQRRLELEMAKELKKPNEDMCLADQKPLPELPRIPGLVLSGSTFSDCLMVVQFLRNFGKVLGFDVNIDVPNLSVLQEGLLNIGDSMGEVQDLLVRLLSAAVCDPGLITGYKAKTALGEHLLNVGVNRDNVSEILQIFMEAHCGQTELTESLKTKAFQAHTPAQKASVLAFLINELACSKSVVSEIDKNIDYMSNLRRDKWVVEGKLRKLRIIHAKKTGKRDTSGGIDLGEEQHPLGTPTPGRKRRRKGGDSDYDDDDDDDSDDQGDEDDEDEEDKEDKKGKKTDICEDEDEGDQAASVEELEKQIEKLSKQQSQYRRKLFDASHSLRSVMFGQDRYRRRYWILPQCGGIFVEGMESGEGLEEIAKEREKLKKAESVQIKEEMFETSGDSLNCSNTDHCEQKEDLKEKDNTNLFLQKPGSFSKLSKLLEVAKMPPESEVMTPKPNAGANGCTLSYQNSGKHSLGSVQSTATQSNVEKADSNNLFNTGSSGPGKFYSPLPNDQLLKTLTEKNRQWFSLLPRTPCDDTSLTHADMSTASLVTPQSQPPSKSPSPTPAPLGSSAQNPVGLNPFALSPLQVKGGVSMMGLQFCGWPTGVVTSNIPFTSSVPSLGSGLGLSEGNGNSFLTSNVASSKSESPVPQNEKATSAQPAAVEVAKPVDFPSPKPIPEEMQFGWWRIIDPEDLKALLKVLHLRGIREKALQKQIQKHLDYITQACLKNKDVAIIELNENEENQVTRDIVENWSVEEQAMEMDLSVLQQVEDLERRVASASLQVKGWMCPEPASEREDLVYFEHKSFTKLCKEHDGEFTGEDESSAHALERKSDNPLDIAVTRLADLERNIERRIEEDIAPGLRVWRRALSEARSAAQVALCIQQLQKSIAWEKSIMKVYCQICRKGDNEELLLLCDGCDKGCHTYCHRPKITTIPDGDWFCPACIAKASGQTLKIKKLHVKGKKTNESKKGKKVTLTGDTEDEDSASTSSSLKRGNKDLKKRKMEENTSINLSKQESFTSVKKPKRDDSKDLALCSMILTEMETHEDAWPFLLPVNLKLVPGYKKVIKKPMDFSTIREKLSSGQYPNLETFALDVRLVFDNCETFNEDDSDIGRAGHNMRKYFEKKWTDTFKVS
Source text: BAZ2B (bromodomain adjacent to zinc finger domain, 2B) belongs to a family of ubiquitously expressed bromodomain containing proteins, which biological function has not yet been elucidated. […] The interaction of BAZ2B with ISWI mediated by the BAZ1 motif has recently been described. […] The protocol is based on the AlphaScreen (PerkinElmer) displacement assay developed by NCGC [5], but uses the peptide ligand Biot-H3K14Ac, a high affinity binding partner for BAZ2B, in an AlphaScreen format. Although AlphaScreen has significant advantages with its utility in a variety of epigenetic target assays, the primary screening data provided in this deposition should be used with caution due to the prevalence of screening artifacts. The top compound concentration tested was 110uM in this assay, which increases number of actives and potential artifacts. An AlphaScreen counterscreen is highly recommended to be run against any putative actives to eliminate non-specific artifacts. Alternatively, one can use other AlphaScreen assays in PubChem to filter out promiscuous hits. Eberharter, A. et al. ACF1 improves the effectiveness of nucleosome mobilization by ISWI through PHD-histone contacts. The EMBO journal 23, 4029-4039. 2004. PMID: 15457208 [2] Jones, M.H. et al. A novel family of bromodomain genes. Genomics 63, 40-45. 2000. PMID: 10662543 [3] Yasgar, et al. Compound Management for Quantitative High-Throughput Screening. JALA. 2008 Apr;13(2):79-89. PMID: 18496600 [4] Inglese, et al. Quantitative high-throughput screening: a titration-based approach that efficiently identifies biological activities in large chemical libraries. Proc Natl Acad Sci. 1;103(31):11473-8. 2006. PMID: 16864780 [5] Quinn et al. A chemiluminescence-based method for identification of histone lysine methyltransferase inhibitors. Mol Biosyst 6(5): 782-8. 2010. PMID: 20567762 [6] Baell,Holloway. New substructure filters for removal of pan assay interference compounds (PAINS) from screening libraries and for their exclusion in bioassays. J Med Chem. 53(7):2719-40. 2010. PMID: 20131845 NIH Molecular Libraries Probe Production Network [MLPCN] NIH Chemical Genomics Center [NCGC] Structural Genomics Consortium (SGC) NIH Grant: 5U54 MH084681-02
To each well of a 1,536w plate, 2ul of BAZ2B protein (final 50nM) and 1ul biotinylated histone peptide acetylated at Lys14 [b-H3(5-23)K14Ac] (final 50nM) were added in 1x PBS buffer, pH 7.4, containing 0.01% Tween-20, using a nanoliter dispenser. Formation of a protein-peptide complex proceeded at room temperature for 30 min. A Kalypsys pin-tool was employed to transfer 23 nL of library compound solution in DMSO to each well. Following a 30 min incubation of the protein-peptide complex with compounds at room temperature, a mixture of 40 ug/mL each streptavidin-coated donor and nickel chelate acceptor AlphaScreen beads (final 10 ug/mL) were added in a 1ul dispense for a final volume of 4ul. A brief centrifugation followed (1000rpm, 1 min) and were then incubated protected from the light for 20 min at room temperature. Plates were read on an EnVision multilabel plate reader using the 1,536 plate HTS AlphaScreen aperture (excitation time 80 ms, measurement time 240 ms).
Further: nearly all actives have a fitted effect of over 60% in size.
On the % scale 0 is the no-effect control and ±100 the full control effect; potency means the concentration at half of the fitted maximal effect.

SMILES	activity change, negative = inhibition	Potency
Cc1cc(=O)n(C)c(=O)n1CCCNc1ccccc1	–	50.1 µM (active)
COC(=O)c1ccc(NC(=O)CCc2c(C)nn(-c3ccc(N4CCCC4)nn3)c2C)cc1	-25.5%	–
CC(=O)c1ccc(NS(=O)(=O)c2ccc(-c3cc(C)no3)s2)cc1	-3.44%	–
CC(C)(C)N(CC#CCC(O)(c1ccccc1)C1CCCC1)CCO (centres undefined)	–	79.4 µM (active)
CCOC(=O)c1ccc(NC(=O)c2ncn(-c3ccccc3)n2)cc1	1.63%	–
CC(C)CNc1ncnc2c1nnn2C	-10.3%	–
O=S(=O)(c1ccc2nc(NCc3ccccc3Cl)ccc2c1)N1CCCCC1	-19.2%	–
Cc1ccc(-n2cnc3cc(C(=O)NCCC4=CCCCC4)ccc32)cc1Cl	-4.95%	–
COc1ccc(CNC(=O)CCc2c(C)nn(-c3ccc(N4CCCC4)nn3)c2C)cc1	–	79.4 µM (active)
Cn1c(C(=O)Nc2cccc(C(F)(F)F)c2)cc2c(=O)n3ccccc3nc21	-12.8%	–
CCOC(=O)C1CCCN(CC(=O)Nc2cc(C)c3c(=O)oc4ccccc4c3n2)C1 (centres undefined)	-4.19%	–
COCCCNCC(=O)Nc1sc(C)c(C)c1C(=O)OC	–	50.1 µM (active)
COc1ccc(CCNCc2c(-c3ccccc3)n(C)c3ccccc23)cc1	–	50.1 µM (active)
Cc1nc2ccccn2c(=O)c1NC(=O)c1c(F)cccc1F	0.0769%	–
COc1cc2c(=O)c(S(=O)(=O)c3ccc(C(C)C)cc3)cn(Cc3ccccc3C)c2cc1OC	-17.5%	–
C/C(=N\NC(N)=S)c1ccncc1	–	50.1 µM (active)
COc1ccc(CNC(=O)CS(=O)Cc2nc(-c3cccc(C)c3)oc2C)cc1 (centres undefined)	-24.3%	–
CC(=O)c1ccc(NC(=O)c2nc3nc(C)cc(C(F)F)n3n2)cc1	0.583%	–
CCCS(=O)(=O)c1c(Nc2ccccc2C)sc(C(=O)c2ccccc2)c1N	-30.6%	–
CCc1ccccc1NC(=O)Cn1c(=O)n(CC2CCC(C(=O)NCCc3ccccc3)CC2)c(=O)c2ccccc21 (centres undefined)	-14.6%	–
Cc1ccccc1CNC(=O)c1ccc(NC(=O)N2CCCCc3ccccc32)cc1	-1.37%	–
CC(C)c1ccc(NC(=O)C2CCN(c3nc(-c4ccc(C(C)C)cc4)no3)CC2)cc1	17.5%	–
COc1cc(NC(=O)Cn2nc(-c3ccc(C)c(C)c3)ccc2=O)cc(OC)c1	-3.69%	–
CN(C)c1cccc(C(=O)Nc2nc3ccc(S(=O)(=O)NC(C)(C)C)cc3s2)c1	-20.8%	–
CCc1nc2cccnc2n1-c1ccc(CC(=O)Nc2c(C)cccc2C)cc1	-2.4%	–

SMILES	activity change, negative = inhibition	Potency
ON=C1/C(=N\O)CC2(C/C1=N/O)OCCO2	–	22.4 µM (active)
O=C(COC(=O)c1cnc(Cl)c(Cl)c1)NCc1ccco1	–	50.1 µM (active)
O=C(O)c1ccc2c(c1)N(Cc1ccc(F)cc1)C(=O)c1ccccc1S2=O (centres undefined)	4.07%	–
COc1cccc(/C=N\NC(=O)C2=NNC(=O)C2C)c1O (centres undefined)	–	50.1 µM (active)
COc1ccccc1-c1noc(-c2ccc(NCc3ccccc3)c([N+](=O)[O-])c2)n1	-4.93%	–
S=c1[nH]nc(-c2ccco2)n1/N=C/c1ccc(Br)s1	–	70.8 µM (active)
O=C(c1cc(-c2ccco2)nc2ccccc12)N(Cc1nnc(-c2ccc(Cl)cc2)o1)C1CC1	1.6%	–
CCc1ccc(C(=O)NN=C2CCCCCC2)s1	-19.5%	–
Cc1cccc(C2C3=C(CCCC3=O)N=C3c4ccccc4C(=O)C32)c1 (centres undefined)	-38.9%	–
CN(C)c1nc(-c2cccnc2)nc(-c2ccc(Cl)cc2)c1C#N	-4.97%	–
COC(=O)c1cc(C(=O)NC(C)C2CC3CCC2C3)cc([N+](=O)[O-])c1 (centres undefined)	-28.5%	–
CCOc1ccc(NC(=O)c2cc3c(=O)n(Cc4cccs4)ccc3nc2C)cc1	-15.9%	–
CN(C)CCCN(C(=O)c1ccc(S(=O)(=O)N2CCCCCC2)cc1)c1nc2ccc(Br)cc2s1	–	28.2 µM (active)
CN1/C(=C\C=C2\N=C(c3ccc(F)cc3)OC2=O)C(C)(C)c2ccccc21	–	50.1 µM (active)
CCc1nnc2c3ccccc3nc(N3CCN(c4ccc(C)cc4C)CC3)n12	4.68% [at 57.1 µM]	–
Cc1cccc(C(=O)Nc2ccc(-c3nc4ccccc4s3)c(C)c2)c1	0.838%	–
CCOc1ccc(S(=O)(=O)c2cn(Cc3ccc(OC)cc3)c3ccc(F)cc3c2=O)cc1	-5.21%	–
COc1ccc2oc(-c3ccc(C)c(NC(=O)c4sc5ccccc5c4Cl)c3)nc2c1	-16.3%	–
O=C(NCc1ccccc1)C(=O)NCC(c1ccco1)S(=O)(=O)c1ccc(Cl)cc1 (centres undefined)	-0.73%	–
CCCn1c2ccccc2c2cnn(CC(=O)N3CCCC(C(=O)OCC)C3)c(=O)c21 (centres undefined)	2.57%	–
COc1ccc(-c2cc(C(=O)NC(Cc3c[nH]c4ccccc34)C(=O)O)c(C)o2)cc1OC (centres undefined)	–	50.1 µM (active)
Cc1ccc(Nc2cc(C)nc3c(C)ccc([N+](=O)[O-])c23)cc1	–	10 µM (active)
CCCCNC(=O)c1ccc2c(c1)NC(=O)C(C(C)C)N2 (centres undefined)	-2.58%	–
COc1ccc(CNC(=O)Cc2coc3ccc(C(C)C)cc23)cc1	11.8%	–
CCC(=O)Nc1cccc(-c2nc3cc(C)ccc3o2)c1	5.01%	–

SMILES	activity change, negative = inhibition	Potency
COc1ccccc1-c1nc(C(F)(F)F)c(OC)o1	14.6%	–
Cc1ccc(CNC(=O)CCc2c(C)nc3c(c(C)nn3-c3ccccc3)c2C)cc1	-0.737%	–
O=C(NCc1ccc(Cl)cc1)NCc1ccc(Cl)cc1	-10.7%	–
Cc1ccc(C(=O)N2CCc3cc(CNC(=O)c4ccc(Br)cc4)ccc32)cc1	-10.7%	–
Cc1cn(C)c(CC(=O)NCc2ccc(Cl)cc2)c1C(=O)O	-29.8%	–
COC(=O)Cc1ccc(NC(=S)NCc2ccccc2)cc1	-2.73%	–
O=C(CSc1nnc(-c2ccccc2F)o1)Nc1cccc(C(F)(F)F)c1	-13%	–
Cc1cc(C)c2oc(C(=O)Nc3ccc(S(=O)(=O)N4CCCCCC4)cc3)cc(=O)c2c1	-12%	–
NC(=O)C1=C[C@H](c2csc3ccccc23)C[C@H](OCc2ccc(CO)cc2)O1	-1.46%	–
Cn1c(=O)c2c(SCC(=O)NCC3CCCO3)nc(-c3ccccc3F)nc2n(C)c1=O (centres undefined)	6.48%	–
O=C(NCc1ccccc1Cl)C1CCN(S(=O)(=O)c2cccc3nonc23)CC1	-4.18%	–
CN1C(=O)C(CC(N)=O)N(NC(=O)c2ccc(Cl)cc2)C1=S (centres undefined)	-6.62%	–
CCCn1c(NC(=O)C23CC4CC(CC(O)(C4)C2)C3)nc2ccccc21	-30.6%	–
N#C/C(=C/c1ccc(N2CCOCC2)o1)C(=O)N1CCOCC1	-0.368%	–
O=C(CN1CCN(S(=O)(=O)c2cc(Cl)ccc2Cl)CC1)c1ccc(O)c(O)c1	–	44.7 µM (active)
CCOC(=O)c1cc2cc3ccccc3cc2oc1=O	-24.2%	–
COc1ccc(OC)c(CNC(=O)Cn2nc(C)c3c(C)n(-c4ccccc4)nc3c2=O)c1	-15.4%	–
Fc1ccc(C(Nc2ccc(Cl)c(C(F)(F)F)c2)c2nnc(-c3ccccc3)o2)cc1 (centres undefined)	0.454%	–
CCc1ccccc1N(C)C(=O)C1CCCN(c2ncnc3onc(-c4ccc(F)cc4)c23)C1 (centres undefined)	6.53% [at 57.1 µM]	–
CN1/C(=c2/s/c(=C3/C(=O)N(c4ccccc4)NC3=Nc3ccccc3)n(C)c2=O)C(C)(C)c2ccccc21	–	10 µM (active)
CCCCCn1c(=O)[nH]c2cc(C(=O)Nc3ccc(F)cc3)ccc2c1=O	-13.7%	–
O=C(/C=C/c1ccco1)NC(=S)Nc1ccccc1Br	-36.4%	–
Cc1ccc(OCCSc2nc3ccc(NC(=O)COc4ccc(C)cc4)cc3s2)cc1	0.408%	–
CC1=C(C(=O)OCc2ccc(C)cc2)C(c2ccccc2Cl)CC(=O)N1 (centres undefined)	-7.46%	–
Cc1cc(N2CCN(S(=O)(=O)c3ccc(C)c(C)c3)CC2)c2ccccc2n1	-35.4%	–

SMILES	activity change, negative = inhibition	Potency
O=C1CSC(=S)N1/N=C/c1ccc(O)c([N+](=O)[O-])c1	–	50.1 µM (active)
Cc1cccc(NC(=O)Cn2cc(S(=O)(=O)Cc3ccccc3Cl)c3ccccc32)c1	-9.86%	–
CCCSc1ncc(Cl)c(C(=O)Nc2sc3c(c2C(=O)NCCOC)CCCC3)n1	-19.1%	–
CCN(CC)S(=O)(=O)c1ccc(C(=O)N=c2sc3cccc(OC)c3n2C)cc1	-2.25%	–
CCCNC(=S)N1CCC(NC(=O)c2ccc(OC)cc2)CC1	-25.5%	–
COc1ccc(NC(C)=O)cc1NC(=O)CN1CCN(c2ccc(F)cc2)CC1	-18.2%	–
Cc1cccc(C2CC(=O)Oc3c2c(=O)n(C)c2ccccc32)c1 (centres undefined)	-12.8%	–
CCCCN(CC)CCCNC(=O)c1nn(C)c2c1CS(=O)(=O)c1ccccc1-2	-1.12%	–
CCOc1cccc(NC(=O)CSc2ncc(-c3ccc(Cl)cc3)[nH]2)c1	-26.2%	–
COc1cccc(Cn2cnc3c([N+](=O)[O-])c(C)c(C)cc32)c1	-22.6%	–
O=C(NCc1ccc(F)cc1)c1ccc(Cn2c(SCc3ccc(F)cc3)nc3cccnc32)cc1	1.21%	–
COc1ccc2c(CNCCc3ccccc3C)c(C(=O)O)n(Cc3ccccc3C)c2c1	-11.2%	–
CN(C)c1ccc(/C=C2\NC(=S)N(Cc3ccccc3)C2=O)cc1	–	28.2 µM (active)
CCOc1ccc(CNC(=O)C2CCN(c3nnc(-n4cccc4CNc4ccc(C)cc4)s3)CC2)cc1OC	3.71%	–
COc1ccc(Cn2ccc3nc(C)c(C(=O)Nc4ccc(C)c(F)c4)cc3c2=O)cc1	0.0031%	–
O=S(=O)(c1cccc2nonc12)N1CCN(c2cccc(Cl)c2)CC1	–	50.1 µM (active)
Cc1cc(C)c(/C=C/c2onc(C)c2S(=O)(=O)N2CCC(C(=O)Nc3ccc(Cl)cc3C)CC2)c(C)c1	1.4%	–
Cc1ccc(OCCSc2nc(C)c(Cc3ccccc3)c(=O)[nH]2)cc1	-2.49%	–
Cc1nc2ccn(Cc3cccnc3)c(=O)c2cc1C(=O)N1CCN(c2ccccc2F)CC1	-10.5%	–
CCc1nc(-c2cc(S(=O)(=O)N3CCN(c4ccc(OC)cc4)CC3)ccc2OC)no1	-33.9%	–
Cc1ccc(/C=N/NC(=O)c2cc3ccccc3cc2O)o1	-28.4%	–
CC(C)(C)Nc1nc(-c2ccccn2)nc2ccccc12	–	50.1 µM (active)
COC(=O)CCNc1ccc2c(c1)OCCO2	6.99%	–
Cc1cc(C(=O)N/N=C/c2ccc(O)c([N+](=O)[O-])c2)c(C)n1-c1ccc(F)cc1	–	50.1 µM (active)
